Measurements: PubChem BioAssay (NCATS)
Inconclusive results are not listed. Active and inactive are the calls of the source. Calls follow the shape of the dose curve; as a rule, active = well fitted curve in the direction sought with a large enough effect; inconclusive = small, poorly fitted or top-dose-only effect, or another doubt; inactive = no such curve, though single readings can be large; an effect the other way counts as inactive or inconclusive. Peptide text beside a SMILES is read from it.

Assays:
[1] = biological target: M-phase phosphoprotein 8 (Homo sapiens) (UniProt Q99549); assay: qHTS Validation Assay for Inhibitors for MPP8 Chromodomain Interactions with Methylated Histone Tails (AID 488949); settings: AlphaScreen MPP8 binding to H3K9me3 peptide; series mostly up to 114 µM;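 also: AlphaScreen signal from MPP8 chromodomain bound to biotinylated H3K9me3 peptide; top concentration of the series differs between compounds; nearly all actives have a fitted effect of over 55% in size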
Procedure, shortened: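 Disruption of the preformed MPP8–trimethyl-H3K9 peptide complex (both 50 nM, 30 min, RT) is measured after 30 min compound exposure, using AlphaScreen proximity beads; aurintricarboxylic acid titration serves as plate control.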

[2] = biological target: Transient receptor potential cation channel subfamily V member 1 (Homo sapiens) (UniProt Q8NER1); assay: HTS Assay for Compounds that Act as Enhancers of the Vanilloid Receptor 1 (AID 488979); settings: TRPV1-expressing cells, enhancer of channel activity, stimulated with capsaicin at EC20; series mostly up to 41.7 µM
Procedure, shortened: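 TRPV1-expressing cells loaded with Fluo-8 calcium dye; compounds added and calcium influx read kinetically for 3 min (agonist phase), then capsaicin at EC20 added and read 2 min more for enhancement. Fluorescence ex 480/em 520 nm.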

[3] = biological target: Thyrotropin receptor (Homo sapiens) (UniProt P16473); assay: qHTS Assay for Antagonists of the Thyroid Stimulating Hormone Receptor (AID 488980); settings: TSHR-expressing cells, cAMP antagonist read-out; series mostly up to 57.5 µM
Procedure, shortened: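 Cells expressing human TSHR (HEK293) are dispensed in HBSS/HEPES containing 70 uM RO 20-1724, compound is added, then TSH at EC80 (4 nM final). Antibody in lysis buffer follows, 30 minutes at room temperature before HTRF detection.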

[4] = biological target: Methanococcus maripaludis chaperonin (MmCpn) (UniProt Q6LX38); assay: High-Throughput Screening for Modulators of Cytosolic Chaperonin Activity: MmCpn Primary Screen (AID 488978); settings: Purified MmCpn ATPase activity, ADP HTRF detection, 10 min; series mostly up to 76.9 µM;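 also: 50 nM MmCpn enzyme hydrolysing 30 µM ATP at 37 °C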
Procedure, shortened: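 Measures ATPase turnover of the M. maripaludis chaperonin (50 nM final) against 30 uM ATP over 10 min at 37C, with compound added 5 min beforehand at room temperature. ADP is quantified by HTRF immunodetection.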

[5] = biological target: D(1A) dopamine receptor (Homo sapiens) (UniProt P21728); assay: HTS Assay for Allosteric Agonists of the Human D1 Dopamine Receptor: Primary Screen for Agonists (AID 488981); settings: Inducible HEK293 T-REx D1 cells, calcium-flux fluorescence, 180 s kinetic; series mostly up to 41.8 µM
Procedure, shortened: (§1)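 Tetracycline-induced HEK293 T-REx cells force-coupled to calcium signalling were incubated overnight at 30 C and dye-loaded at room temperature. Calcium flux over 180 s after compound addition flagged agonists; a further 180 s read after EC20 dopamine flagged potentiators.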

[6] = biological target: D(1A) dopamine receptor (Homo sapiens) (UniProt P21728); assay: HTS Assay for Allosteric Agonists of the Human D1 Dopamine Receptor: Primary Screen for Potentiators (AID 488982); settings: HEK293 T-REx D1 inducible cells, calcium flux, kinetic fluorescence; series mostly up to 8.37 µM
Procedure, shortened: as §1

[7] = biological target: D(1A) dopamine receptor (Homo sapiens) (UniProt P21728); assay: HTS Assay for Allosteric Agonists of the Human D1 Dopamine Receptor: Primary Screen for Antagonists (AID 488983); settings: D1 receptor cell assay, antagonist mode, qHTS titration; series mostly up to 41.8 µM;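 also: calcium flux response to an EC80 dopamine challenge measured with no-wash dye; nearly all actives have a fitted effect of over 65% in size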
Procedure, shortened: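 Tetracycline-induced HEK293 T-REx D1 line, force-coupled to calcium flux, read with no-wash calcium dye. Compound added after 10 s baseline, read 180 s for agonism, then EC80 dopamine added and read a further 180 s.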

[8] = Validation screen for small molecules that induce genotoxicity in human embryonic kidney (HEK293T) cells expressing luciferase-tagged ELG1 (AID 493106); settings: luminescence; series mostly up to 46.1 µM
Procedure, shortened: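 HEK293T cells expressing luciferase-tagged ELG1, 2,000 cells/well, exposed to compound 16 hr at 37 °C, 5% CO2. Luciferase read after ONE-Glo, 30 min at room temperature; increased signal indicates genetic stress.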

[9] = biological target: Tyrosyl-DNA phosphodiesterase 1 (Homo sapiens) (UniProt Q9NUW8); assay: Confirmation Assay for Inhibitors of Tyrosyl-DNA Phosphodiesterase (TDP1) (AID 489007); settings: recombinant human TDP1 enzymatic activity, dose-response; also: potency is read from the fitted curve at half-maximal effect; nearly all actives have a fitted effect of over 40% in size
Procedure, shortened: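 Recombinant human Tdp1 (1 nM final), expressed in E. coli, preincubated 15 min with compound. Then 15 nM 5'-biotin/3'-phosphotyrosine-FITC DNA substrate added for 5 min at room temperature. AlphaScreen beads (10 ug/ml) added for 10 min; cleavage gives signal loss.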

Measured: Potency

D(1A) dopamine receptor (Homo sapiens), sequence (P21728 whole entry, looked up): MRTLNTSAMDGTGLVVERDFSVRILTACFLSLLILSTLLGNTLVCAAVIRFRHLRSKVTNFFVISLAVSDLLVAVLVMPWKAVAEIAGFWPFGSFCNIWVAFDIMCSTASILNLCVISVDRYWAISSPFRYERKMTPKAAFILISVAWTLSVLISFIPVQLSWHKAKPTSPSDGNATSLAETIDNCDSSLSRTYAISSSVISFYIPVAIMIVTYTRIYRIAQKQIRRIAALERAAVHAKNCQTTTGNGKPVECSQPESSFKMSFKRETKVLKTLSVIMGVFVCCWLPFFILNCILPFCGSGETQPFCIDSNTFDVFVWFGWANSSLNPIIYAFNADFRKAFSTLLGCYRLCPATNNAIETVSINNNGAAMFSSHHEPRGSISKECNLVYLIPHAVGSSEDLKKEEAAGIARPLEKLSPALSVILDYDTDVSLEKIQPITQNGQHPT
M-phase phosphoprotein 8 (Homo sapiens), sequence (Q99549 whole entry, looked up): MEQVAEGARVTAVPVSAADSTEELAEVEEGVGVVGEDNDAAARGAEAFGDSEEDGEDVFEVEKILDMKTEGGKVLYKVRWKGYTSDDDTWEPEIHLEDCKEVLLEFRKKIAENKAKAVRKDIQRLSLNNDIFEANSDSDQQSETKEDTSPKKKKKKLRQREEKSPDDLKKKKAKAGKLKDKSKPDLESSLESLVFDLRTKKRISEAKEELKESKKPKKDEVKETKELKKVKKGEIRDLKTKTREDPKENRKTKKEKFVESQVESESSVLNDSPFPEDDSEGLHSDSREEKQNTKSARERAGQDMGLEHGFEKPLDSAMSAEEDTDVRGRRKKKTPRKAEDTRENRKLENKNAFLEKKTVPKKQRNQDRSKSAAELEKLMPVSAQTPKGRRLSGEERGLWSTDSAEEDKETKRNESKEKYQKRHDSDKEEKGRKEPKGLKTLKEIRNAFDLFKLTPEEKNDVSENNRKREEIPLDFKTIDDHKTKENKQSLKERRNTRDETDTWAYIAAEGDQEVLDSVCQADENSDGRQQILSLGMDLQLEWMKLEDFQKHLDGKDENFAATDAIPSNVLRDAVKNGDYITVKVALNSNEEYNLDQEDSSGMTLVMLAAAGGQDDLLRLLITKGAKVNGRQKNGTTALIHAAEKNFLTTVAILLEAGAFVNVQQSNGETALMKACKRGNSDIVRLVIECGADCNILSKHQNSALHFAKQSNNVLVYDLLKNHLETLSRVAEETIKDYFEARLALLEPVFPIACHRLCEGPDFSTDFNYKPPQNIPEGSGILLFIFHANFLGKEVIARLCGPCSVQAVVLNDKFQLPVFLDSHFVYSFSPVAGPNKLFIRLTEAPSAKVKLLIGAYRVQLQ
Thyrotropin receptor (Homo sapiens), sequence (P16473 whole entry, looked up): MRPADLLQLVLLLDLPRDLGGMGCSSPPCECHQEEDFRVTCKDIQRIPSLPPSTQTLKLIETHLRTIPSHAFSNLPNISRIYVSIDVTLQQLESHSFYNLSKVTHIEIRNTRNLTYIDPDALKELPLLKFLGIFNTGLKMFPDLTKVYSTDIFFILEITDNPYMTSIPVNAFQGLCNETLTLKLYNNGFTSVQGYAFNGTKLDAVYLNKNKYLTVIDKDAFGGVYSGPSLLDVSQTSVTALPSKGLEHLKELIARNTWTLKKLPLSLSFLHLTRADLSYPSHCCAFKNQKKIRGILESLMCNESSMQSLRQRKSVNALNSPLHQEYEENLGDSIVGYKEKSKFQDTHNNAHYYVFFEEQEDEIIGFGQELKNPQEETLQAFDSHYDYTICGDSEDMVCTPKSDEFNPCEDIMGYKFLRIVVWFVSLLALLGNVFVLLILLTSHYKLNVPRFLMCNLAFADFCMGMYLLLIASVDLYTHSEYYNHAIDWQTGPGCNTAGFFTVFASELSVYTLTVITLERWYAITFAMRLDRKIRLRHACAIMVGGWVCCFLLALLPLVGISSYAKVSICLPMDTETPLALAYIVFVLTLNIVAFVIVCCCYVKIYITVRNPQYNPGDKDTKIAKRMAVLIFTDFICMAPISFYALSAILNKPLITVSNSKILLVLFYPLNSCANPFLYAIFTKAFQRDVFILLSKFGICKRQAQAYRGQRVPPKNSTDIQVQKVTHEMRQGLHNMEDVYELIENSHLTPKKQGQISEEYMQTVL
Tyrosyl-DNA phosphodiesterase 1 (Homo sapiens), sequence (Q9NUW8 whole entry, looked up): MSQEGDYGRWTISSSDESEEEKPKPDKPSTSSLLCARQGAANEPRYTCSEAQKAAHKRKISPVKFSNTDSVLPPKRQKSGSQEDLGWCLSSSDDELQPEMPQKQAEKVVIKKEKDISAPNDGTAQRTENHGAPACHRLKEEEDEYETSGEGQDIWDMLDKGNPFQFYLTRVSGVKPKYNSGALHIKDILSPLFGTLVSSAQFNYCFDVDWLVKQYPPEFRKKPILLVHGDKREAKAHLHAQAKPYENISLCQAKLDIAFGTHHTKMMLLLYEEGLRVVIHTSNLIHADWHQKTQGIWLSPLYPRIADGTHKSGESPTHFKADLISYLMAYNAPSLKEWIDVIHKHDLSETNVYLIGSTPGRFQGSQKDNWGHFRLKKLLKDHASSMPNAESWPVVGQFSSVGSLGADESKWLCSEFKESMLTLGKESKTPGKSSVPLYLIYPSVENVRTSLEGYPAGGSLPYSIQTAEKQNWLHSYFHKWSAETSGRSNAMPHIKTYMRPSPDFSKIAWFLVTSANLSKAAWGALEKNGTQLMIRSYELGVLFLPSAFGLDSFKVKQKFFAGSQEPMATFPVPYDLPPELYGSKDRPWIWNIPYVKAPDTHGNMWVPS
Transient receptor potential cation channel subfamily V member 1 (Homo sapiens), sequence (Q8NER1 whole entry, looked up): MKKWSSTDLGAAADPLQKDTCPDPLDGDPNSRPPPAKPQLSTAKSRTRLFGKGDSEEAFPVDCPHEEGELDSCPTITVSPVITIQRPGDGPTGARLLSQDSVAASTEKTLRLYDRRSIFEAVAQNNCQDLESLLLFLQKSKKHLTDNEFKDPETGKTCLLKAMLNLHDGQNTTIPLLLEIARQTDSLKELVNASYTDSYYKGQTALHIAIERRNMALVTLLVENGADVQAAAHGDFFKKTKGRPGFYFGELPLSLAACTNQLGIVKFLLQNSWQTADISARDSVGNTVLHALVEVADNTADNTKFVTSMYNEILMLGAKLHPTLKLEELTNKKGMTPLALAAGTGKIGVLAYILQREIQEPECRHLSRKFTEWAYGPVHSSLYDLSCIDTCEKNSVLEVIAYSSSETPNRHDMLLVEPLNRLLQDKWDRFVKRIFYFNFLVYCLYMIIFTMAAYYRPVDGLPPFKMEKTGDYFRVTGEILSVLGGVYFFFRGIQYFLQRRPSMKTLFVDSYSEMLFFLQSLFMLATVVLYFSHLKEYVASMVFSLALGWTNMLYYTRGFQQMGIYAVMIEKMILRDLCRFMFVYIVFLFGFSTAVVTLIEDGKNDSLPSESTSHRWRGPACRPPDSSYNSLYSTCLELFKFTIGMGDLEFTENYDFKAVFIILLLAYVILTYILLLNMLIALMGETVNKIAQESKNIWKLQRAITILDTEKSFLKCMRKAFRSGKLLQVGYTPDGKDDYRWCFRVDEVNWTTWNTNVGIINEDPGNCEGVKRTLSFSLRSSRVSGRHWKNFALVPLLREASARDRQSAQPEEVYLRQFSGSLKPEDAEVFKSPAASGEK
Methanococcus maripaludis chaperonin (MmCpn), sequence (Q6LX38 1-543): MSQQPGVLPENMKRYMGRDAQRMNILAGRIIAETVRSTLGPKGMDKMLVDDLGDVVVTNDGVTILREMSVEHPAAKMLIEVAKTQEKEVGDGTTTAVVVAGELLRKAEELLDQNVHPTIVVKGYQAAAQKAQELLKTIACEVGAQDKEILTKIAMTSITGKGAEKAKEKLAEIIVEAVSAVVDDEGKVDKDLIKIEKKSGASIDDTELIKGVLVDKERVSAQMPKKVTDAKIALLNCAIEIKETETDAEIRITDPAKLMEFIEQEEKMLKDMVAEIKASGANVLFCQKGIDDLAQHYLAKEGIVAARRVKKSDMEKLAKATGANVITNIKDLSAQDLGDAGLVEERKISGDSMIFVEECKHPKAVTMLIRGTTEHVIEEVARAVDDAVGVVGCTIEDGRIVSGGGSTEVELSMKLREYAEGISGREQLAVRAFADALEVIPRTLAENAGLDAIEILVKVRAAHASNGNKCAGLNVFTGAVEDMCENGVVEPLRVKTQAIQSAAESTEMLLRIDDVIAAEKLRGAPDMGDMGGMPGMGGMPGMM

CC[N+](C)(C)Cc1ccccc1Br
inactive: [1] | [2] | [3]

CN1Cc2c(N)cccc2C(c2ccccc2)C1 (stereo not drawn)
inactive: [1] | [4] | [2] | [3] | [5] | [6] | [7] | [8]

O=C(O)c1cc(O)c2c(c1)[O][Bi][O]2
active: [9] 15.8 µM

CC(=O)N[C@@H](CC(=O)O)C(=O)N[C@@H](CCC(=O)O)C(=O)O (Ac-Asp-Glu-OH)
active: [9] 25.1 µM
